In the library only some 0.43% were active in any assay of this set; here they are far more common.
RGS12 GoLoco inh: RGS12 GoLoco-Gai1 interaction inhibition; P63096; Gai1:RGS12 GoLoco peptide FP, rhodamine, 10 min; Potency, µM (highest dose often 61.6 µM), most hits filed as inhibitors; actives 0.44% (n = 230,000); AID 880; active = well fitted inhibition curve with a large enough effect, not every such curve was filed as active; inactive = no such curve, though single readings can be large or run the other way; also: nearly all actives have a fitted effect of over 30% in size
Tb PFK inh-1: blocks T. brucei phosphofructokinase | O15648 | T. brucei PFK, ADP-Glo luminescence | Potency, µM (doses to about 57.5 µM), most hits filed as inhibitors | actives 0.17% (n = 330,000); also: nearly all actives have a fitted effect of over 60% in size
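Activity is normalized to no-enzyme wells (full inhibition) and 1.25 nM enzyme wells (no inhibition). Reaction: 0.5 mM F6P, 0.1 mM ATP, 45 min RT, ADP-Glo luminescence; concentration-response curves fitted and classed by quality.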
Menin-MLL FL inh: menin-MLL binding inhibition, fluorescein peptide | FP activity change, % at 61.4 µM | Fluorescence polarization, fluorescein-MLL peptide displacement from menin | 290,000 tested, under 10 active; active = well fitted curve in the direction sought with a large enough effect in the polarisation, not every such curve was filed as active; inconclusive = small, poorly fitted or top-dose-only effect, or effect the other way, or a change in a side signal; inactive = no such curve, though single readings can be large or run the other way; the % refers to the polarisation
CXXC DNA block: inhibitors of human MLL CXXC domain-DNA interaction; AID 2662; actives 0.037% (n = 290,000); MLL-CXXC / FITC-HOXA9 DNA fluorescence polarization; Potency, µM (doses to about 115 µM), most hits filed as inhibitors; Q03164; active = well fitted inhibition curve with a large enough effect in the polarisation, with a control signal flat, not every such curve was filed as active; inconclusive = small, poorly fitted or top-dose-only effect, or effect the other way, or a change in a side signal; inactive = no such curve, though single readings can be large or run the other way; the % refers to the polarisation
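Fluorescence polarization: 7 uM MLL-CXXC (stock) preincubated 5 min with compounds, then 50 nM fluorescein-HOX-A9 DNA (stock) added; 30 min ambient. Buffer 50 mM Tris-HCl pH 7.5, 50 mM NaCl, 1 mM DTT, 0.05% BSA.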
Menin-MLL TR inh: menin-MLL binding inhibition, Texas Red mutant peptide. Menin + Texas Red MLL mutant peptide, fluorescence polarization. Potency, µM (series often up to 61.6 µM), usual class: inhibitors. actives 0.23% (n = 270,000). AID 1768; active = well fitted inhibition curve with a large enough effect in the polarisation, with a control signal flat, not every such curve was filed as active; inconclusive = small, poorly fitted or top-dose-only effect, or effect the other way, or a change in a side signal; inactive = no such curve, though single readings can be large or run the other way; the % refers to the polarisation
Target sequence (O00255 whole entry, looked up): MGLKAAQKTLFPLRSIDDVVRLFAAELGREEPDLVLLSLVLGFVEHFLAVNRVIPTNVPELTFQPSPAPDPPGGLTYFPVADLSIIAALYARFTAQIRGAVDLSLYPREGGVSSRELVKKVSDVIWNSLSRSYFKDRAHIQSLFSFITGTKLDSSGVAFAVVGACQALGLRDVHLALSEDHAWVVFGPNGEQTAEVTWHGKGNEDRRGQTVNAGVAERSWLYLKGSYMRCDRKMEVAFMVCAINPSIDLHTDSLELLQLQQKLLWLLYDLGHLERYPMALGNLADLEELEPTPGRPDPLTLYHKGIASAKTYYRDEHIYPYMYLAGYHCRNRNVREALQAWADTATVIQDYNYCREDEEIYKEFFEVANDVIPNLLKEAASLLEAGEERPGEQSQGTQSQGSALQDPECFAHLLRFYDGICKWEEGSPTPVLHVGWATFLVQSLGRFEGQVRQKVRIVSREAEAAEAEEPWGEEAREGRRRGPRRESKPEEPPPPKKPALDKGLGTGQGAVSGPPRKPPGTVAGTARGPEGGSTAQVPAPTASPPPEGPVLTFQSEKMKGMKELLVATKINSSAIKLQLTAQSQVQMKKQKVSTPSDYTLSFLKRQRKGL
TbPFK ATP: Tb phosphofructokinase inhibition, orthogonal luminescence; shares compounds with Tb PFK inh-1; Tb PFK enzyme, ATP depletion, Kinase-Glo Plus luminescence; Potency, µM (series often up to 57.5 µM); actives 47% (n = 1,100); calls by dose curve; also: nearly all actives have a fitted effect of over 60% in size
Tb PFK inh-2: T. brucei PFK enzyme inhibition, hit validation. shares compounds with Tb PFK inh-1. purified T. brucei PFK, ADP-Glo luminescence, 45 min. Potency, µM (doses to about 57.5 µM), most hits filed as inhibitors. actives 41% (n = 1,100). AID 504637; also: nearly all actives have a fitted effect of over 60% in size
Numbers stand for hits; [ ] = another dose, or the depositor's remark. Unless noted, calls follow the shape of the dose curve; as a rule, active = well fitted inhibition curve with a large enough effect; inconclusive = small, poorly fitted or top-dose-only effect, or effect the other way; inactive = flat fitted curve, though single readings scatter.

C[C@@H]1NCCc2cc(O)c(O)cc21 was read as RGS12 GoLoco inh 3.5µM, Tb PFK inh-1 inconclusive, Menin-MLL FL inh inactive, Menin-MLL TR inh inactive, TbPFK ATP 8.5µM and Tb PFK inh-2 inconclusive.
For Cc1ccc(Nc2c(-c3ccccn3)nc3cc(C)ccn23)cc1 the results were RGS12 GoLoco inh inactive, Tb PFK inh-1 inactive, Menin-MLL FL inh inactive, CXXC DNA block inconclusive and Menin-MLL TR inh inactive.
`CCCN(CCO)CCCc1ccccc1` gave RGS12 GoLoco inh inactive, Tb PFK inh-1 inactive, Menin-MLL FL inh inactive, CXXC DNA block inactive and Menin-MLL TR inh inactive.
For CCCCCCSc1ccc([C@H]2N[C@@](C)(C(=O)OC)[C@H]3C(=O)N(C)C(=O)[C@@H]23)cc1 the results were Tb PFK inh-1 inactive.
`O=C(COC(=O)c1cc(Cl)nc(Cl)c1)Nc1ccc(Cl)c(S(=O)(=O)N2CCOCC2)c1` gave Tb PFK inh-1 inactive.
For Cc1ccc(NC(=O)c2cc3ccccc3oc2=N)cc1 the results were Tb PFK inh-1 inactive, Menin-MLL FL inh inactive, CXXC DNA block inactive and Menin-MLL TR inh inactive.
`CC(=O)Nc1cccc(NC(=S)Nc2ccc(F)c(Cl)c2)c1` gave RGS12 GoLoco inh inactive, Tb PFK inh-1 21µM, Menin-MLL FL inh inactive, CXXC DNA block inactive, Menin-MLL TR inh inconclusive, TbPFK ATP inconclusive and Tb PFK inh-2 inconclusive.
Screening CN(C(Cc1ccc(OS(=O)(=O)c2cccc3cnccc23)cc1)C(=O)N1CCN(c2ccccc2)CC1)S(=O)(=O)c1cccc2cnccc12 (configuration not stated) returned RGS12 GoLoco inh inactive.
`Cc1nnc(NCCc2ccccc2)[nH]c1=O` gave RGS12 GoLoco inh inactive, Tb PFK inh-1 inconclusive, Menin-MLL FL inh inactive, CXXC DNA block inactive, Menin-MLL TR inh inactive, TbPFK ATP 24µM and Tb PFK inh-2 27µM.
CCOC(=O)Cn1c(=N)n(CCOc2ccc(F)cc2)c2ccccc21 was read as RGS12 GoLoco inh inactive, Tb PFK inh-1 5.4µM, Menin-MLL FL inh inactive, CXXC DNA block inactive, TbPFK ATP 3µM and Tb PFK inh-2 5.4µM.
Screening O=c1ccsn1Cc1ccccc1 returned RGS12 GoLoco inh inactive, Tb PFK inh-1 11µM, Menin-MLL FL inh inactive, CXXC DNA block inactive, Menin-MLL TR inh inactive, TbPFK ATP inactive and Tb PFK inh-2 11µM.
O[C@H](CN1CC1)[C@@H](O)CN1CC1 was read as RGS12 GoLoco inh inactive[14.2 µM].
`Cn1c(SCC(=O)O)nnc1-c1ccc(NC(=O)c2ccc(Cl)c(Cl)c2)cc1` gave RGS12 GoLoco inh inactive, Tb PFK inh-1 inconclusive, Menin-MLL FL inh inactive, CXXC DNA block inactive, TbPFK ATP 24µM and Tb PFK inh-2 inconclusive.
Screening c1cc(SSc2ccncc2)ccn1 returned Tb PFK inh-1 24µM, Menin-MLL FL inh inconclusive, CXXC DNA block inactive, Menin-MLL TR inh inconclusive, TbPFK ATP 17µM and Tb PFK inh-2 inconclusive.
Screening CC(C)Oc1ccc(CCC(=O)N/N=C/c2ccc3c(c2)OCO3)cc1 returned Tb PFK inh-1 inactive, Menin-MLL FL inh inactive, CXXC DNA block inactive and Menin-MLL TR inh inactive.
For Cc1cccnc1NC(=S)Nc1ncccc1C the results were RGS12 GoLoco inh inactive, Tb PFK inh-1 inactive, Menin-MLL FL inh inactive, CXXC DNA block inactive and Menin-MLL TR inh inactive.
`CC(=O)Nc1ccc(S(=O)(=O)N2CCc3nc(-c4ccccc4)c4c(c3C2)CO[C@@H](C)C4)cc1` gave RGS12 GoLoco inh inactive[14.2 µM], Menin-MLL FL inh inactive[11.7 µM] and Menin-MLL TR inh inactive[11.7 µM].
CN(C)c1ccc(N)cc1 was read as RGS12 GoLoco inh inactive.
For CCOC(=O)N/N=C1/C[C@@H](O)[C@@H](O)[C@@H]2[C@@H]3C(=O)N(c4cccc(Oc5ccccc5)c4)C(=O)[C@H]3CC[C@H]12 the results were Menin-MLL FL inh inactive[11.7 µM] and Menin-MLL TR inh inactive[11.7 µM].
Screening O=C(O)/C=C\c1ccc[c]([Sb])c1 returned RGS12 GoLoco inh inactive[14.2 µM].
`C/C=C1/C(=O)C[C@H]2[C@@H]3CCC4=CC(=O)CC[C@]4(C)[C@H]3CC[C@]12C` gave RGS12 GoLoco inh inactive.
Screening FC(F)(F)c1cccc(NC(=S)Nc2ccc(Cl)c(Cl)c2)c1 returned RGS12 GoLoco inh inactive, Tb PFK inh-1 9.5µM, Menin-MLL FL inh inactive, CXXC DNA block inactive, TbPFK ATP inconclusive and Tb PFK inh-2 inconclusive.
For Cc1nn(C)c(C)c1N1C(=O)c2cccc3c(Br)ccc(c23)C1=O the results were RGS12 GoLoco inh inactive, Tb PFK inh-1 inactive, Menin-MLL FL inh inactive, CXXC DNA block inactive and Menin-MLL TR inh inactive.
Cc1cccnc1NC(=S)Nc1ccc(Cl)c(Cl)c1 was read as RGS12 GoLoco inh inactive, Tb PFK inh-1 13µM, Menin-MLL FL inh inactive, CXXC DNA block inactive, Menin-MLL TR inh inconclusive, TbPFK ATP inconclusive and Tb PFK inh-2 inconclusive.
`CC(CNc1ccccc1O)C(=O)O` (configuration not stated) gave RGS12 GoLoco inh inactive, Tb PFK inh-1 24µM, Menin-MLL FL inh inactive, CXXC DNA block inactive, Menin-MLL TR inh inactive, TbPFK ATP inconclusive and Tb PFK inh-2 inconclusive.
Screening O=[N+]([O-])c1c(Nc2ccc(O)cc2)cc(Cl)c2nonc12 returned Tb PFK inh-1 inconclusive, Menin-MLL FL inh inconclusive, CXXC DNA block inactive, Menin-MLL TR inh inconclusive, TbPFK ATP 7.6µM and Tb PFK inh-2 inconclusive.
`O=C(c1cccn(Cc2cccc(Cl)c2)c1=O)N1CCOCC1` gave RGS12 GoLoco inh inactive, Tb PFK inh-1 24µM, Menin-MLL FL inh inactive, CXXC DNA block inactive, Menin-MLL TR inh inactive, TbPFK ATP 21µM and Tb PFK inh-2 24µM.
Screening CCC1(c2ccc(OC)cc2)NC(=O)N(C)C1=O (configuration not stated) returned Menin-MLL FL inh inactive and Menin-MLL TR inh inactive.
`CCOc1ccc(NC(=O)Cn2ncc3ccccc32)cc1` gave Tb PFK inh-1 inactive, Menin-MLL FL inh inactive, CXXC DNA block inactive and Menin-MLL TR inh inactive.
For CC(=O)OCOC(=O)CNc1ccccc1OCCOc1ccccc1NCC(=O)OCOC(C)=O the results were Menin-MLL FL inh inactive and Menin-MLL TR inh inactive.

Assay outcomes: PubChem BioAssay, National Center for Advancing Translational Sciences (NCATS)
